Assay results: PubChem BioAssay AID1063 (University of Pittsburgh Molecular Library Screening Center, 2008)
In all, about 200,000 compounds went through this assay and about 18,000 (9%) were called active. This excerpt belongs to a sample that is enriched for actives. A number with no mark means an inactive call. Cut-off read from the data, not from the text of the source: active = inhibition above about 50%; inactive = the rest.

assay: Leishmania major promastigote growth inhibition, primary screen (AID 1063); details: Leishmania major promastigotes, resazurin fluorescence viability; at 10 µM; hits give high values;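 note: promastigotes grown with compound for 44 hours at 28 °C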

In order of rising inhibition:
1. CCCC/S(C)=N/S(=O)(=O)c1ccc(C)cc1 (stereo not given)  -10.2%
2. O=C(CCN1C(=O)c2ccccc2C1=O)NCCCn1ccnc1  -10.1%
3. Cc1cc(C(=O)NNC(=O)c2cccc(S(=O)(=O)N3CCOCC3)c2)c2ccccc2n1  -9.98%
4. CCO[C@@H]1OC(C(=O)N2CCOCC2)=C[C@H](C)[C@H]1CCCO  -9.37%
5. Cc1c(CCOC(=O)c2cc([N+](=O)[O-])ccc2Cl)sc[n+]1CCCCS(=O)(=O)[O-]  -8.59%
6. COCCCNC(=S)NC(=O)c1ccc([N+](=O)[O-])cc1  -8.2%
7. CCN1CC(CN(C)Cc2nc(-c3ccc(Cl)cc3)no2)CC1=O (stereo not given)  -8.19%
8. O=C(O)CC1S/C(=N\N=C/c2ccccc2O)N(c2ccc(O)cc2)C1=O (stereo not given)  -7.61%
9. CC(C)(C)C(=O)Cn1c(NCCO)nc2ccccc21  -7.58%
10. COc1ccc(C(=O)COC(=O)c2ccc3ccccc3n2)cc1  -7.38%
11. CC(=O)c1c(C)[nH]c(C(=O)Nc2cc(S(=O)(=O)N(C)C)ccc2C)c1C  -6.9%
12. CC(=O)Nc1ccc(S(=O)(=O)Nc2nccc(/C=C/c3ccccc3F)n2)cc1  -6.64%
13. CCC1CO/C(=C(\C(=C(Cl)Cl)N2CCOCC2)[N+](=O)[O-])N1 (stereo not given)  -6.26%
14. O=C(Nc1ccc2nccnc2c1)c1ccco1  -6.2%
15. Cc1ccnc(NC(=O)c2ccco2)n1  -6.16%
16. O=S(=O)(O)c1nc2ccccc2n1Cc1ccc(Cl)cc1  -5.39%
17. CC(=O)C1(C)N(O)C(C)(C)C(c2cccs2)=[N+]1[O-] (stereo not given)  -4.97%
18. Cc1ccc(SCCC(=O)OCC(=O)Nc2ncc(Cl)cc2Cl)cc1  -4.94%
19. CC(NC(=O)COC(=O)c1cc(=O)[nH]c2ccccc12)c1ccccc1 (stereo not given)  -4.71%
20. COc1cc(NC(=O)COC(=O)c2cnc(C)cn2)c(C)cc1[N+](=O)[O-]  -4.51%
21. COc1ccc(CCCc2nnc(SCc3nc4ccccc4c(=O)[nH]3)n2C)cc1  -4.22%
22. COc1ccc(Cl)cc1C(=O)NCC#N  -4%
23. O=C(N/N=C/c1ccccn1)c1ccc(S(=O)(=O)N2CCCCCC2)cc1  -3.79%
24. Cc1ccccc1CC1(CO)CCCN(C(=O)c2cc(-c3ccccc3)no2)C1 (stereo not given)  -3.77%
25. CCC1CCc2c(sc(NC(C)=O)c2C#N)C1 (stereo not given)  -3.49%
26. Cn1nnnc1SCC(=O)Nc1nc2ccccc2s1  -3.39%
27. CC(=O)c1cc(C#N)c(N2CCCCC2)nc1C  -3.09%
28. COc1ccc(CCNC(=O)CCn2c(=O)c3ccccc3n(CC(=O)NCC3CCCO3)c2=O)cc1OC (stereo not given)  -3.03%
29. Cc1cc(OC(=O)c2ccccc2)c([N+](=O)[O-])c(=O)[nH]1  -2.98%
30. COc1cc(NS(=O)(=O)c2ccc(NC(=O)c3ccc(S(=O)(=O)N4CCCCC4)cc3)cc2)ncn1  -2.97%
31. Cc1ccc(S(=O)(=O)C(C#N)c2nc3ccccc3nc2N2CCCC2)cc1C (stereo not given)  -2.26%
32. Cn1c(NN)nc2sc3c(c2c1=O)CCC3  -2.23%
33. CCOC(=O)CNC(=O)/C(=C\c1ccc(F)cc1)NC(=O)c1ccccc1  -2.16%
34. Cc1nn2cc(-c3ccc(Cl)cc3)cnc2c1Br  -2.01%
35. CCCCNC(=O)CCn1c(=S)[nH]c2cc3c(cc2c1=O)OCO3  -1.74%
36. CCN1CCN(CC(=O)Nc2sc3c(c2C#N)CCC3)CC1  -1.23%
37. CCC(=O)NCCc1nc2ccccc2n1CC  -0.68%
38. CCN1CCc2nc(NC(=O)c3cc(F)c(F)cc3Cl)sc2C1  -0.49%
39. COc1cc(CC(=O)N/N=C/c2ccccc2)c([N+](=O)[O-])cc1OC  -0.35%
40. COc1ccc(S(=O)(=O)N(C)CC(=O)N2CCCC2)cc1Cl  -0.12%
41. COc1ccccc1CNC(=O)COc1ccc(C)nc1[N+](=O)[O-]  0.88%
42. CC(c1ccco1)N(C(=O)COc1ccccc1[N+](=O)[O-])c1ccccn1 (stereo not given)  1.39%
43. Nc1ccc(Cl)c(S(=O)(=O)Nc2ccccc2Cl)c1  1.56%
44. CCOc1ccccc1C1CC(c2cccc(NS(C)(=O)=O)c2)=NN1C(=O)c1ccccc1 (stereo not given)  2.04%
45. COc1ccccc1OCCNc1cc(N2CCOCC2)ccc1[N+](=O)[O-]  2.32%
46. COc1cccc(CC2(CO)CCCN(Cc3nc(-c4cccs4)oc3C)C2)c1 (stereo not given)  2.57%
47. COc1ccc(CNC(=O)CN2CCC(n3nnc4cc(F)ccc43)CC2)cc1  2.66%
48. COc1ccc(S(=O)(=O)N2CCCCCC2)cc1C(=O)OCC(=O)Nc1cc(C)on1  3.73%
49. Cc1noc(C)c1S(=O)(=O)Nc1ccc(C(=O)N2CCN(c3ccc(F)cc3)CC2)cc1  4.11%
50. COCCNC(=O)CCCn1c(=O)c2ccccc2n(Cc2cccc([N+](=O)[O-])c2)c1=O  4.7%
51. Cc1cccc2cc(C#N)c(N3CCCC3)nc12  4.74%
52. COc1ccc(CN(C)C(=S)Nc2ccc(Cl)cc2Cl)cc1  4.79%
53. COc1ccc(CCNc2ncnc3nc[nH]c23)cc1OC  5.03%
54. CCOc1ccc(CCNC(=O)C2=C(C)C(=O)OC23CCC(C)CC3)cc1OCC (stereo not given)  5.17%
55. Cc1cc(Cl)ccc1OCCCC(=O)NCc1ccccn1  5.49%
56. Cc1ccc(OCC(=O)Nc2ccccc2Sc2ccc(Cl)cc2)c([N+](=O)[O-])n1  7.6%
57. COc1ccc(CCNC2=C(Cl)C(=O)N(Cc3ccccc3)C2=O)cc1OC  8.4%
58. Cc1ccc(Cn2c(NC(=O)c3ccco3)nc3ccccc32)cc1  9.07%
59. NS(=O)(=O)c1cccc(NC(=O)CSc2nc3ccccc3n2-c2ccccc2)c1  9.64%
60. CCCCn1c(CCCNC(=O)CC)nc2ccccc21  12.4%
61. CC(=O)c1ccc(NC(=O)C(C)N(C)CC(=O)Nc2ccccc2Cl)cc1 (stereo not given)  12.8%
62. O=C(CSc1ccc(-c2ccco2)nn1)NCc1ccc2c(c1)OCO2  14%
63. Cc1ccc(NC(=O)CSCC(=O)NC2CCCCC2)cc1  14.3%
64. CC(C)(C)NCc1cc(Br)ccc1OC1CCCC1  15.5%
65. COc1cc(CN2CC(C)CC(C)C2)cc([N+](=O)[O-])c1O (stereo not given)  16.2%
66. Cc1ccc(Cl)cc1NC(=S)N(CCN(C)C)Cc1cccs1  18.3%
67. O=C(Nc1cccc(NC(=O)c2ccco2)c1)c1cnccn1  20.6%
68. C=CS(=O)c1sc(Cl)c(N2CCOCC2)c1[N+](=O)[O-] (stereo not given)  20.9%
69. CCc1cccc(C)c1NC(=S)N(CCCN1CCN(C)CC1)Cc1cccs1  22.3%
70. Cc1c(CCO)sc[n+]1CC(=O)OC12CC3CC(CC(C3)C1)C2  30.7%
71. COc1ccc(C2CC(c3ccccc3)=NN2C(=O)c2ccc(Cl)c([N+](=O)[O-])c2)cc1 (stereo not given)  31.9%
72. CCN(CC(=O)NCc1cccs1)C(=O)c1ccccc1F  35%
73. COc1cc(CNC2CCCC2)c(Br)cc1OCc1ccccc1  35.4%
74. CCOc1cc(NC(=S)NCCCOC)c(OCC)cc1NC(=O)c1ccco1  36.4%

In the case of `Cc1ccc(-n2c(SCC(=O)Nc3ncc(Cl)cc3Cl)nc3ccccc32)cc1`, the inhibition is reported as 89.5% (active).
For `CCOC(=O)c1cc(C#N)c(N2CCCCC2)nc1-c1ccccc1`, the inhibition was 53.9% (active).
For `Cc1cc(N2CCN(S(=O)(=O)c3ccc(C)c(C)c3)CC2)c2ccccc2n1`, the inhibition was 98.6% (active).
In the case of `COc1ccc(CCNc2cc(C)nc3c(-c4ccc(Cl)cc4)c(C)nn23)cc1OC`, the inhibition is reported as 76.3% (active).
In the case of `COc1ccccc1OCCNC(=O)c1cc([N+](=O)[O-])cc([N+](=O)[O-])c1`, the inhibition is reported as 93.5% (active).
In the case of `CCc1ccccc1NC(=O)CN(C)C(=O)COc1ccc(C)nc1[N+](=O)[O-]`, the inhibition is reported as 57.1% (active).
With `CC(=O)c1c(C)[nH]c(C(=O)OCC(=O)Nc2cc(S(=O)(=O)N3CCCCC3)ccc2C)c1C` the inhibition was 95.4% (active).
In the case of `OCCNc1nc2ccccc2n1-c1ncnc2sc3c(c12)CCC3`, the inhibition is reported as 60.8% (active).
For `CCOc1ccc2nc(Cl)c(C3CC(c4ccccc4)=NN3C(=O)c3cccs3)cc2c1` (stereo not given), the inhibition was 66.5% (active).
For `Cc1ccccc1CC1(CO)CCCN(Cc2ccc3c(c2)OCCO3)C1` (stereo not given), the inhibition was 70.2% (active).
With `COc1cc(CN2CCN(Cc3ccc(C)cc3)CC2)c([N+](=O)[O-])cc1OC` the inhibition was 53.4% (active).
In the case of `CN1CCN(CC(=O)Nc2sc3c(c2C#N)CCC(C(C)(C)C)C3)CC1` (stereo not given), the inhibition is reported as 100% (active).
In the case of `N#C/C=C\Oc1ccc(Cl)cc1N`, the inhibition is reported as 67.9% (active).
For `Cc1c(CCOC(=O)CC23CC4CC(CC(C)(C4)C2)C3)sc[n+]1Cc1ccc([N+](=O)[O-])cc1`, the inhibition was 87.9% (active).
With `CCCCNC(=O)CCn1c(=O)c2ccccc2n(Cc2cc(C)ccc2C)c1=O` the inhibition was 58% (active).
For `CCC(=O)Nc1nc2ccccc2n1Cc1ccccc1C`, the inhibition was 97.5% (active).
In the case of `CC(=O)Nc1nc2ccccc2n1Cc1ccc(C)cc1`, the inhibition is reported as 88.6% (active).
In the case of `COc1cc(CNC2CCCCC2)c(Br)cc1OC1CCCC1`, the inhibition is reported as 60.8% (active).
With `Cc1ccccc1NC(=S)N(CCCN1CCOCC1)Cc1cccs1` the inhibition was 61.8% (active).
In the case of `O=C(Nc1cccc(-c2nc3ncccc3o2)c1)c1ccco1`, the inhibition is reported as 100% (active).
For `CC(c1ccco1)N(C(=O)c1ccc(S(=O)(=O)N2CCCCC2)cc1)c1ccccn1` (stereo not given), the inhibition was 89.7% (active).
